Data: the supplement of paper PMC6897291

Tested on: RIVA
Assay: growth inhibition by drug plus 177Lu-lilotomab satetraxetan (1 - RLU/untreated control) (fraction); higher = stronger inhibition
Details: 177Lu-lilotomab satetraxetan 0.5 ug/ml
Method: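 RIVA (RI-1) ABC-DLBCL cells were pretreated or not for 18 h with 0.5 ug/ml 177Lu-lilotomab satetraxetan (600 MBq/mg), washed and seeded (3000 cells/well) on 384-well plates pre-printed with the Selleck Cambridge Cancer Compound library. Viability was read by RealTime-Glo luminescence on days 3-6 after seeding. Effect = 1 - RLU/mean RLU of the 48 untreated no-drug control wells per plate; Bliss score = (M-E)/(1-Fa).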

Compound | growth inhibition by drug plus 177Lu-lilotomab satetraxetan (10 nM, time (day): 3) | growth inhibition by drug plus 177Lu-lilotomab satetraxetan (10 nM, time (day): 4) | growth inhibition by drug plus 177Lu-lilotomab satetraxetan (10 nM, time (day): 5) | growth inhibition by drug plus 177Lu-lilotomab satetraxetan (10 nM, time (day): 6) | growth inhibition by drug plus 177Lu-lilotomab satetraxetan (100 nM, time (day): 3) | growth inhibition by drug plus 177Lu-lilotomab satetraxetan (100 nM, time (day): 4) | growth inhibition by drug plus 177Lu-lilotomab satetraxetan (100 nM, time (day): 5) | growth inhibition by drug plus 177Lu-lilotomab satetraxetan (100 nM, time (day): 6)
N.N.[Cl][Pt][Cl] [Cisplatin] | 0.539 | 0.565 | 0.592 | 0.599 | 0.463 | 0.526 | 0.544 | 0.57
CC[C@@H](C(=O)[C@@H](C)[C@@H](O)[C@H](C)[C@@H]1O[C@@H]([C@@H](CC)C(=O)O)CC[C@@H]1C)[C@H]1O[C@]2(C=C[C@@H](O)[C@]3(CC[C@@](C)([C@H]4CC[C@](O)(CC)[C@H](C)O4)O3)O2)[C@H](C)C[C@@H]1C [Salinomycin (Procoxacin)] | 0.491 | 0.572 | 0.591 | 0.6 | 0.481 | 0.518 | 0.517 | 0.502
CCC1(c2ccc(N)cc2)CCC(=O)NC1=O (stereo not given) [Aminoglutethimide (Cytadren)] | 0.446 | 0.523 | 0.538 | 0.547 | 0.226 | 0.376 | 0.379 | 0.408
CC1=C2C[C@H]3[C@@H](CC=C4C[C@@H](O)CC[C@@]43C)[C@@H]2CC[C@]12O[C@@H]1C[C@H](C)CN[C@H]1[C@H]2C [Cyclopamine] | 0.301 | 0.397 | 0.41 | 0.418 | 0.454 | 0.57 | 0.559 | 0.53
O=P1(N(CCCl)CCCl)NCCCO1 (stereo not given) [Cyclophosphamide monohydrate] | 0.338 | 0.47 | 0.502 | 0.506 | 0.305 | 0.403 | 0.426 | 0.394
